Data as given in PMC7862700, “An all-to-all approach to the identification of sequence-specific readers for epigenetic DNA modifications on cytosine”.

Columns and labels:
Assay in all cases: DAPPL (digital affinity profiling via proximity ligation, sequencing); 10 mM Tris-HCl pH 7.5, 50 mM NaCl, 1 mM DTT, 4% glycerol, room temperature, 30 min; GST-TFs on glutathione beads, 16-mer random dsDNA library, 0.1% formaldehyde crosslink after washing; high values mean tight binding
Settings in all cases: protein: recombinant; tags: N-terminal GST; dsDNA, one strand shown
[1] = target: T1, ERF (Homo sapiens, UniProt P50548 1-548)
T1 sequence: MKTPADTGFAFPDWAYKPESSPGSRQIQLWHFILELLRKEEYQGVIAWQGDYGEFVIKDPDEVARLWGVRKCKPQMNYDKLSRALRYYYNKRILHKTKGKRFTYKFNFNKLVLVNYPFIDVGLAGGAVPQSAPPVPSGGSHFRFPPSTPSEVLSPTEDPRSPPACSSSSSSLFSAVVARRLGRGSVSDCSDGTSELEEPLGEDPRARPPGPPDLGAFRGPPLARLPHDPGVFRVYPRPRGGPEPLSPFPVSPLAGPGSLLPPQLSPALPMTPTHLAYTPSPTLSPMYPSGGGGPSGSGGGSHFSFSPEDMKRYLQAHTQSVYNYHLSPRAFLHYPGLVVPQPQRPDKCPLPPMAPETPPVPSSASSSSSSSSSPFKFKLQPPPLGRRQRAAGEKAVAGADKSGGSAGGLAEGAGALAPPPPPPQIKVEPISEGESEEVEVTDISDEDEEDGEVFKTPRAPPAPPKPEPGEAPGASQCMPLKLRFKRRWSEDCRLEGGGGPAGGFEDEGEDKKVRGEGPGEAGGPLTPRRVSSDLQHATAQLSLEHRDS
How it was run: (§1)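 Pools of DNA-barcoded human transcription factors, expressed in yeast as GST fusions on glutathione beads and combined with a tag-only sample, were incubated with 200 nmole of a 16-mer random double-stranded DNA library. Incubation took 30 min at room temperature in Tris/NaCl/DTT/glycerol buffer and was followed by washing, 0.1% formaldehyde crosslinking, proximity ligation (BsaI/T4 ligase, 1 h, 37 °C), PCR amplification and sequencing on an Illumina NextSeq500. Binding signal is the ratio of a hexamer's read frequency for a factor to its frequency for the tag-only sample.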

[2] = target: T2, ETV3L (Homo sapiens, UniProt Q6ZN32 1-361)
T2 sequence: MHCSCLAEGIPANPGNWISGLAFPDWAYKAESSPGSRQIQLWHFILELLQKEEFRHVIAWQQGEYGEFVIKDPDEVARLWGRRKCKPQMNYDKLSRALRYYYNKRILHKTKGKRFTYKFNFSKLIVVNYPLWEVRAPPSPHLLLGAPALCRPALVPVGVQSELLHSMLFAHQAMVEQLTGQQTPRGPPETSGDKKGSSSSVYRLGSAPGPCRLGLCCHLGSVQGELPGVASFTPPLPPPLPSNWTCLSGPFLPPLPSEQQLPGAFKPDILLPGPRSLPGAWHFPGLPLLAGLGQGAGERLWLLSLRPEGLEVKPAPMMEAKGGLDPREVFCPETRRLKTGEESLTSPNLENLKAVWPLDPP
How it was run: as §1

[3] = target: T3, ETS2 (Homo sapiens, UniProt P15036 1-469)
T3 sequence: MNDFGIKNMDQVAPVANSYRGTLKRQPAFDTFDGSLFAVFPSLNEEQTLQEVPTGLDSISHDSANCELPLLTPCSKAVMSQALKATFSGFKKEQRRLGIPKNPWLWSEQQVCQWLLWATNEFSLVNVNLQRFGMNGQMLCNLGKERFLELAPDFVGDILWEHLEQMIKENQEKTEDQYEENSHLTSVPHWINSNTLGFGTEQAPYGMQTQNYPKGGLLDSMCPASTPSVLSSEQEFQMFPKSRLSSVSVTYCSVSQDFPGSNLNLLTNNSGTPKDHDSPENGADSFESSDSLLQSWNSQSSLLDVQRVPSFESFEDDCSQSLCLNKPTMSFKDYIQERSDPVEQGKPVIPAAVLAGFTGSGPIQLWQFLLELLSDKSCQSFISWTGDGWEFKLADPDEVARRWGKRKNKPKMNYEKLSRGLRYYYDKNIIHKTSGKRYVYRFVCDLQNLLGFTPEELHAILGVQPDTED
How it was run: as §1

[4] = target: T4, SPDEF (Homo sapiens, UniProt O95238 1-335)
T4 sequence: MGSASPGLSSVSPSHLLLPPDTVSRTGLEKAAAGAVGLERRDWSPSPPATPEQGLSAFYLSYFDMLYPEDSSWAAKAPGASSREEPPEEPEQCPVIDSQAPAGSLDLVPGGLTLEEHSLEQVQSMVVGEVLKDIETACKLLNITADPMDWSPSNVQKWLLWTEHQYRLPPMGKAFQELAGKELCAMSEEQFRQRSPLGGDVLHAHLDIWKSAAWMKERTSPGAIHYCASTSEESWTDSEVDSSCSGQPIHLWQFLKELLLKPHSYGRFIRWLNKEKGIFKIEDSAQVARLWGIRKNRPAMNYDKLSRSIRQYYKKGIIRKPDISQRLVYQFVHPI
How it was run: as §1

[5] = target: T5, ETV7 (Homo sapiens, UniProt Q9Y603 1-341)
T5 sequence: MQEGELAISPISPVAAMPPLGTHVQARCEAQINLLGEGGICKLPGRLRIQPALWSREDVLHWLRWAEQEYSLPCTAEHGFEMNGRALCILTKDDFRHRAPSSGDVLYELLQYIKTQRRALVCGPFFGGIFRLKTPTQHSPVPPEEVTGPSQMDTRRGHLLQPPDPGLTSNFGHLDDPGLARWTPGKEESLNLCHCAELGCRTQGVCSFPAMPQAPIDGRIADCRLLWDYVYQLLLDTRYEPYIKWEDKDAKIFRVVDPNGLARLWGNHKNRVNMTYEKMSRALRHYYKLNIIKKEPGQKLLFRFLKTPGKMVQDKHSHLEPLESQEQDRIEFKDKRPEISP
How it was run: as §1

[6] = target: T6, ELF5 (Homo sapiens, UniProt Q9UKW6-2 1-255)
T6 sequence: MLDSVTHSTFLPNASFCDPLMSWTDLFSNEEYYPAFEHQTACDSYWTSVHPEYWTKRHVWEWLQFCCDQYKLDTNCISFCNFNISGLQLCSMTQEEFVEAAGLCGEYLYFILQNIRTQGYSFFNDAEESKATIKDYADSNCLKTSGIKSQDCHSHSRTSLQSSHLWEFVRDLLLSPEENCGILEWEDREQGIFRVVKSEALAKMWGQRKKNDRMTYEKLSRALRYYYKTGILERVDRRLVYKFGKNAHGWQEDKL
How it was run: as §1

[7] = target: T7, ETV3 (Homo sapiens, UniProt P41162-2 1-143)
T7 sequence: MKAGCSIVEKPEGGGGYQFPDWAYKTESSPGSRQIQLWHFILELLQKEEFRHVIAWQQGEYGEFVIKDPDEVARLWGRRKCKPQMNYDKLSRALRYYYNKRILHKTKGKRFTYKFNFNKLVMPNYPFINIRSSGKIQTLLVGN
How it was run: as §1

[8] = target: ETV6 (Homo sapiens, UniProt P41212 1-452)
Sequence of ETV6 (P41212 whole entry): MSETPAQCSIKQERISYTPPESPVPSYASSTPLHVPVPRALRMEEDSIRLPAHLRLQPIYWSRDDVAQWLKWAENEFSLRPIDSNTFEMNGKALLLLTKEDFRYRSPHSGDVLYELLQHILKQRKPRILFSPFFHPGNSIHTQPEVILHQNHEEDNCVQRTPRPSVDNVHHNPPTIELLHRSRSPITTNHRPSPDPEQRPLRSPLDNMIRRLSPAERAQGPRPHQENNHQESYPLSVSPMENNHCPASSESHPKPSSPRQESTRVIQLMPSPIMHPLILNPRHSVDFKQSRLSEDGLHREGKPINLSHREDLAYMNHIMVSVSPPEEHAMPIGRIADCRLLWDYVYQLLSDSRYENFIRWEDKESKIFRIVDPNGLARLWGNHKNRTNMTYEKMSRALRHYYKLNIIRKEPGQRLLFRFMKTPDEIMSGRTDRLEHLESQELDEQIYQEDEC
How it was run: as §1

Sequence | binding signal [1] | binding signal [2] | binding signal [3] | binding signal [4] | binding signal [5] | binding signal [6] | binding signal [7] | binding signal [8]
GCTCCG | 1.26 fold enrichment (6-mer frequency, TF over GST control) | 1.33 fold enrichment (6-mer frequency, TF over GST control) | 1.33 fold enrichment (6-mer frequency, TF over GST control) | 1.34 fold enrichment (6-mer frequency, TF over GST control) | 1.27 fold enrichment (6-mer frequency, TF over GST control) | 1.25 fold enrichment (6-mer frequency, TF over GST control) | 1.2 fold enrichment (6-mer frequency, TF over GST control) | 1.19 fold enrichment (6-mer frequency, TF over GST control)
AATCCT | 1.21 fold enrichment (6-mer frequency, TF over GST control) | 1.24 fold enrichment (6-mer frequency, TF over GST control) | 1.32 fold enrichment (6-mer frequency, TF over GST control) | 1.45 fold enrichment (6-mer frequency, TF over GST control) | 1.41 fold enrichment (6-mer frequency, TF over GST control) | 1.61 fold enrichment (6-mer frequency, TF over GST control) | 1.37 fold enrichment (6-mer frequency, TF over GST control) | 1.29 fold enrichment (6-mer frequency, TF over GST control)
AAACCA | 1.16 fold enrichment (6-mer frequency, TF over GST control) | 1.18 fold enrichment (6-mer frequency, TF over GST control) | 1.17 fold enrichment (6-mer frequency, TF over GST control) | 1.1 fold enrichment (6-mer frequency, TF over GST control) | 1.2 fold enrichment (6-mer frequency, TF over GST control) | 1.13 fold enrichment (6-mer frequency, TF over GST control) | 1.15 fold enrichment (6-mer frequency, TF over GST control) | 1.21 fold enrichment (6-mer frequency, TF over GST control)
TCTCTT | 1.37 fold enrichment (6-mer frequency, TF over GST control) | 1.49 fold enrichment (6-mer frequency, TF over GST control) | 1.37 fold enrichment (6-mer frequency, TF over GST control) | 1.32 fold enrichment (6-mer frequency, TF over GST control) | 1.17 fold enrichment (6-mer frequency, TF over GST control) | 1.39 fold enrichment (6-mer frequency, TF over GST control) | 1.44 fold enrichment (6-mer frequency, TF over GST control) | 1.36 fold enrichment (6-mer frequency, TF over GST control)
TAATAA | 1.28 fold enrichment (6-mer frequency, TF over GST control) | 1.24 fold enrichment (6-mer frequency, TF over GST control) | 1.21 fold enrichment (6-mer frequency, TF over GST control) | 1.19 fold enrichment (6-mer frequency, TF over GST control) | 1.14 fold enrichment (6-mer frequency, TF over GST control) | 1.15 fold enrichment (6-mer frequency, TF over GST control) | 1.11 fold enrichment (6-mer frequency, TF over GST control) | 1.17 fold enrichment (6-mer frequency, TF over GST control)
CGACAA | 1.18 fold enrichment (6-mer frequency, TF over GST control) | 1.24 fold enrichment (6-mer frequency, TF over GST control) | 1.16 fold enrichment (6-mer frequency, TF over GST control) | 1.27 fold enrichment (6-mer frequency, TF over GST control) | 1.12 fold enrichment (6-mer frequency, TF over GST control) | 1.14 fold enrichment (6-mer frequency, TF over GST control) | 1.15 fold enrichment (6-mer frequency, TF over GST control) | 1.31 fold enrichment (6-mer frequency, TF over GST control)
TATTTA | 1.65 fold enrichment (6-mer frequency, TF over GST control) | 1.44 fold enrichment (6-mer frequency, TF over GST control) | 1.55 fold enrichment (6-mer frequency, TF over GST control) | 1.47 fold enrichment (6-mer frequency, TF over GST control) | 1.45 fold enrichment (6-mer frequency, TF over GST control) | 1.37 fold enrichment (6-mer frequency, TF over GST control) | 1.41 fold enrichment (6-mer frequency, TF over GST control) | 1.43 fold enrichment (6-mer frequency, TF over GST control)
TGGTAA | 1.27 fold enrichment (6-mer frequency, TF over GST control) | 1.25 fold enrichment (6-mer frequency, TF over GST control) | 1.32 fold enrichment (6-mer frequency, TF over GST control) | 1.19 fold enrichment (6-mer frequency, TF over GST control) | 1.4 fold enrichment (6-mer frequency, TF over GST control) | 1.23 fold enrichment (6-mer frequency, TF over GST control) | 1.15 fold enrichment (6-mer frequency, TF over GST control) | 1.25 fold enrichment (6-mer frequency, TF over GST control)
